Compound activity: PubChem, PCMD
Shown are actives, neighbours in structure and some others; about 0.5% of the full set was active somewhere.
Cathepsin G inh: cathepsin G (human) inhibition; AID 581; P08311; purified enzyme, AMC-tetrapeptide fluorescence, pooled mixtures; inhibition, % at 5 µM (by protocol); 62,000 compounds, 0.2% hits;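 active = inhibition above 20% in each of the two mixture wells holding the compound; inactive = inhibition of 20% or less in either well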;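 also: 0% = enzyme control without mixture and 100% = blank lacking enzyme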
FXIa mix inh: blocks human factor XIa in pooled compound mixtures | P03951 | purified FXIa, fluorogenic substrate | inhibition, % at 5 µM | 62,000 compounds, 0.19% hits | AID 680;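 also: each value is inhibition by a whole ten-compound pool holding the compound; 0% = enzyme with no mixture and 100% = wells lacking enzyme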
Target sequence (P03951 19-387 limits assumed): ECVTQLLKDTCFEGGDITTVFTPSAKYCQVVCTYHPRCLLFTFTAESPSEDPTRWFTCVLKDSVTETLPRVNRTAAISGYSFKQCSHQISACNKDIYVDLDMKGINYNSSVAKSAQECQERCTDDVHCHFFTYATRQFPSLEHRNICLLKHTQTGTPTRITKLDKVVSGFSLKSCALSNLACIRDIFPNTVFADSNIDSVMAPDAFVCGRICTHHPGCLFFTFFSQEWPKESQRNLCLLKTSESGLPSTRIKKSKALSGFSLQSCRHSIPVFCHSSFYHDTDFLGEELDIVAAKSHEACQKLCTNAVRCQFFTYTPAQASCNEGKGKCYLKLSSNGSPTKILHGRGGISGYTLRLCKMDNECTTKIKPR
Target sequence (P03951 388-625 limits assumed): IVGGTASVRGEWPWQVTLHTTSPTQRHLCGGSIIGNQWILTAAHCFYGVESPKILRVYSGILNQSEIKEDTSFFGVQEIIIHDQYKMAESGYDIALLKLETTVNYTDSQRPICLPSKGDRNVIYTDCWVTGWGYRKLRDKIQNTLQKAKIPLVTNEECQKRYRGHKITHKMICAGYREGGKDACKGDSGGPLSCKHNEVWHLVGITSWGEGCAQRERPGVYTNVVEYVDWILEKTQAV
FXIIa inh mix: factor XIIa (human) inhibition, mixture screen. AID 684. 62,000 compounds, 0.2% hits. inhibition, % at 5 µM. P00748. purified FXIIa, fluorogenic substrate, pooled mixtures;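 also: 0% = enzyme without compound and 100% = no enzyme blank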
C1s block: blocks human complement C1s protease activity; P09871; purified C1s, fluorogenic AMC substrate, pooled mixtures; mean inhibition % of two 10-compound mixtures (stronger effect = higher value), % at 5 µM (by protocol); 62,000 compounds, 0.16% hits; AID 538;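 active = inhibition above 20% in each of the two 10-compound mixture wells holding the compound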;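 also: 0% = enzyme wells lacking compound mixture and 100% = no-enzyme blank wells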
Starred values were filed as active, the others as inactive; / = not tested or not shown. Rule as the data show it, unless noted: active = inhibition above about 20% (passing the limit was not always enough); inactive = the rest.

SMILES	Cathepsin G inh	FXIa mix inh	FXIIa inh mix	C1s block
CC(C)C1O/C(=N/C(=O)Nc2ccc(Cl)c(Cl)c2)NC1=O (configuration not stated)	-3	4	7	4
COc1ccc2c(c1)CCc1c(C(=O)NCc3ccco3)noc1-2	56*	15	13	11
COc1ccc(C)cc1NC(=O)CSc1nnc(-c2ccccn2)n1Cc1ccco1	9	2	4	-4
Cc1c(NC(=O)C2Cc3ccccc3CN2C(=O)c2ccco2)c(=O)n(-c2ccccc2)n1C (configuration not stated)	14	7	-9	21*
CCCCn1c(SCC(=O)NC(C)(C)C)nnc1-c1ccco1	11	3	21*	38
O=C(Oc1ccc(N2C(=O)CCC2=O)cc1)c1ccco1	1	-1	4	1
COc1ccc(CNC(=O)c2cc(-c3ccccc3OC)on2)cc1	10	5	9	16
CCOC(=O)N1CCC(NC(=O)C2CCCN(Cc3nc(-c4cccc(Cl)c4)oc3C)C2)CC1 (configuration not stated)	4	21*	1	-10
CSc1ccccc1N=Cc1nc(-c2ccccc2)oc1O	13	4	12	10
Cc1cc(C)cc(N2CCCn3c2nc2c3c(=O)n(CCN3CCOCC3)c(=O)n2C)c1	5	23*	13	0
COc1cc(-c2nnc(SCC(=O)c3cc(C)n(CC4CCCO4)c3C)o2)cc(OC)c1OC (configuration not stated)	19	12	3	22*
O=C1CCCN1CCC1CCN(C2CC(=O)N(c3ccc(Cl)cc3)C2=O)CC1 (configuration not stated)	-19	-21	4	-77
Cc1csc(NC(=O)c2ccco2)n1	13	9	-20	22*
CCCCn1c(SCC(N)=O)nnc1-c1ccco1	-4	4	-17	-5
CCCN(c1ccc(C(C)C)cc1)S(=O)(=O)c1c(C)noc1C	-1	8	35*	-1
COc1ccc2[nH]c(=O)c(CN(Cc3nnnn3Cc3ccccc3)CC3CCCO3)cc2c1 (configuration not stated)	-1	6	0	-26
Cc1cc(N2CCCC2)ccc1/C=N/n1cnnc1	9	10	10	6
O=C1CSC(=Nc2ccc(O)cc2)N1c1ccc(O)cc1	39*	35	4	9
CCNC(=O)CN(CCc1ccccc1)S(C)(=O)=O	8	5	7	-17
O=C(NCCc1ccccc1)C1CCN(S(=O)(=O)c2ccc(-c3nn[nH]n3)cc2)CC1	8	-4	4	-3
CCOC(=O)Cc1csc(-n2sc3ccccc3c2=O)n1	10	-1	31*	-8
Cc1cc(C)n2c(SCc3ccc(C#N)cc3)nnc2n1	-1	4	1	0
CCOC(=O)C1CCN(C(=O)CSc2ccccc2)CC1	13	6	6	65*
O=C(c1csc2c1CCCC2)N1CCN(c2ncccn2)CC1	5	-7	5	-15
CC1(C)Oc2ccc3ccc(=O)oc3c2C(N2CCCCC2)C1O (configuration not stated)	12	4	20*	11
SMILES	Cathepsin G inh	FXIa mix inh	FXIIa inh mix	C1s block
CCCN1C(=O)C(O)(C2CC(=O)CC(C)(C)O2)c2ccccc21 (configuration not stated)	8	1	22*	1
O=c1oc(-c2cccnc2)nc2ccccc12	56*	3	2	15
CCOC(=O)N1CCC(N2C(=O)c3cc(C(=O)NC4CCCCC4)ccc3C2O)CC1 (configuration not stated)	-2	25*	3	-4
CCOC(=O)Cc1csc(SCn2nnc3ccccc3c2=O)n1	11	5	-20	9
O=C(c1csc2c1CCCC2)n1cccn1	48*	45*	11	52*
O=C(NC1CCCCCC1)C1C2C=CC3(CN(Cc4cccnc4)C(=O)C13)O2 (configuration not stated)	-2	2	6	-2
CC1(C)Oc2ccc3ccc(=O)oc3c2/C(=C/N)C1=O	-2	4	-5	0
COc1ccc2c(c1)CCc1c(C(=O)NC3CCCCC3)noc1-2	74*	26	1	3
O=C1C(=O)N(CCCn2ccnc2)C(c2cccnc2)/C1=C(/O)c1ccc(Cl)cc1 (configuration not stated)	8	3	4	19
NC(=O)NC(=O)CSc1cccc(C(F)(F)F)c1	24	25	3	27
CCN(CC)C(=O)CSc1nc2ccccc2c(=O)n1OC	2	1	-19	-32
O=C(Oc1ccc(-n2cnnn2)cc1)c1ccco1	11	7	3	31*
CC(C)COP(=O)(c1ccc(N(C)C)cc1)C(O)c1ccccn1 (configuration not stated)	9	7	48*	12
CC(C)NC(=O)CN(CCc1ccccc1)S(C)(=O)=O	14	10	22*	8
COc1ccc(CC(=O)OCc2cc3ccc(C)cc3[nH]c2=O)cc1	0	8	1	-2
COc1ccc(S(=O)(=O)N2CCC(C(N)=O)CC2)cc1	48	31*	-12	-8
O=c1cc(C(F)(F)F)nc(-c2ccccc2)[nH]1	1	10	1	-29
Cc1cnc(C(=O)Nc2ccccc2-c2ccc(C)o2)cn1	28*	-2	5	-16
COC(=O)c1ccc(COC(=O)c2ccc(-n3cnnn3)cc2)o1	-3	-1	-1	-14
CCn1cc(C(=O)O)c(=O)c2cnc(N3CCN(C(=O)Nc4cccc5ccccc45)CC3)nc21	-2	1	17	-4
Cc1ccc(SCc2[nH]nc3c2C(c2ccc(C)o2)C(C#N)=C(N)O3)cc1 (configuration not stated)	48	86*	6	-17
CCn1c(SCC(=O)N2CCCc3ccccc32)nnc1-c1cccs1	3	9	-17	0
COc1ccc(C(O)C(CC(=O)NCCCOC(C)C)C(=O)NCCCOC(C)C)cc1OC (configuration not stated)	10	4	4	17
Nc1cc(N)nc(SCCOc2ccccc2F)n1	14	77*	2	30
COc1ccc(CNC(=O)c2noc3c2CCCC3)cc1	-7	4	13	-5
SMILES	Cathepsin G inh	FXIa mix inh	FXIIa inh mix	C1s block
COc1cccc(NC2=NC3(CCCCC3)N=C(N)N2)c1	8	4	3	14
O=c1oc(-c2cccc(S(=O)(=O)N3CCOCC3)c2)nc2ccccc12	49*	4	2	17
COc1ccc2c(c1)CCc1c(C(=O)NCCN3CCOCC3)noc1-2	58*	11	5	-25
COCCNC(=O)c1cc(-c2ccc(OC)c(OC)c2)on1	-2	0	12	-2
COc1ccccc1-c1cc(C(=O)NCc2ccccc2)no1	51*	11	-4	-22
O=C(CCCCCN1C(=O)CCC1=O)Nc1ccc2c(c1)OCO2	8	5	23*	21
COc1ccccc1-c1c(C#N)c(SCC(=O)N2CCCC2)nc(C)c1C(N)=O	25*	7	-18	11
CCCCC(=O)Nc1ccc(NC(=O)c2cccnc2)cn1	9	6	-15	21*
COCCNC(=O)c1noc2c1CCc1cc(OC)ccc1-2	50*	5	-14	16
CCCCN(CCCC)CCNC(=O)Cc1nc2c(c(=O)[nH]c(=O)n2C)n1C	-4	7	6	-1
C=CCN=C(NC#N)SCC(=O)c1cccc(OC)c1	8	0	2	2
